Shown are actives, neighbours in structure and some others; about 3.9% of the full set was active somewhere.
NSD2 inh: blocks human histone methyltransferase NSD2; NSD2 peptide methylation, AlphaScreen, 120 min; inhibition, % at 12.5 µM; 0.54% of 310,000 active; AID 743445; in the data active = inhibition above about 50%
ALR inh: human ALR oxidase inhibition via reduced H2O2; P55789; purified ALR, DTT oxidation, H2O2 HRP-luminol luminescence; inhibition, % (test concentration not listed); 3.8% of 290,000 active; AID 485317;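 active = mean replicate inhibition above about 79%, with every replicate also reaching it, limit read from the data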
CDK5 p35 inh: inhibitors of human CDK5/p35 kinase | Q00535+Q15078 | Recombinant CDK5/p35, ADP-Glo luminescence, 60 min | inhibition, % at 10 µM | 0.01% of 330,000 active | AID 488839;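 active = highest replicate inhibition of at least 50% and at least 75% of replicates reaching 50%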;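 note: plate controls were DMSO neutral control for no effect and GW8510 at 10 µM for full effect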
N-glyco inh: blocks N-linked glycosylation in D54 reporter cells | D54 ERlucT glycosylation luciferase reporter, 24 h; percent of 100 nM tunicamycin response | reporter increase, % at 12.5 µM | 0.23% of 360,000 active;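 active = mean luciferase reporter signal, scaled so untreated is 0 and the glycosylation-blocking control 100, at or above a set limit in every replicate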;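 note: luciferase carries N-glycosylation sites so blocking glycosylation raises the light; 0% = median of neutral control wells and 100% = median of 100 nM tunicamycin wells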
CASP6 VEID inh: caspase-6 (human) enzyme inhibition | inhibition, % at 12.5 µM | P55212 | 0.53% of 350,000 active | purified caspase-6, Z-VEID-R110 cleavage fluorescence;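 active = mean inhibition across replicates at least about 35%, with every replicate also reaching that limit, limit read from the data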;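 note: 0% = median of neutral control wells and 100% = no fluorescence left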
Mot1-301 SUMO: inhibitors of SUMOylation pathway: yeast Mot1-301 growth rescue | S. cerevisiae Mot1-301 growth rescue, ATP luminescence, 38.5C; percent above DMSO median, 100 means doubled | growth rescue, % at 18.8 µM | 1% of 320,000 active | AID 2716;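 active = every valid replicate shows activation above 250% relative to neutral control wells; inactive = the rest, any valid replicate at or below 250%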;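 note: OY570 slx delta 5 strain wells were the positive control but not used for scaling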
Starred values were filed as active, the others as inactive; i = inactive; / = no result shown.

SMILES	NSD2 inh	ALR inh	CDK5 p35 inh	N-glyco inh	CASP6 VEID inh	Mot1-301 SUMO
O=C1CCc2cc(S(=O)(=O)NC(Cc3ccccc3)C(=O)NC3CCCC3)ccc2N1 (centres undefined)	/	84*	0	0	3	-11
CNC(=S)N(CCc1c(C)[nH]c2ccc(Cl)cc12)Cc1cccnc1	1	97*	0	0	-4	0
Cc1ccc(-c2csc3n[nH]c(=S)n23)cc1	2	98*	4	-1	/	6
CC1CCN(C(=O)COC(=O)c2ccc([N+](=O)[O-])o2)CC1	48	-13	-1	0	52*	13
Cc1cc(=O)oc2c(N)c(O)ccc12	/	97*	-1	3	13	1
Cc1noc(C)c1NC(=O)Nc1cccc2c1O[C@@H](CN(C)S(=O)(=O)c1cccs1)[C@@H](C)CN([C@@H](C)CO)C2=O	/	/	/	/	-2	/
CCCC(=O)Nc1ccc2c(c1)OC[C@@H](C)N(Cc1cc(-c3ccccc3)on1)C[C@@H](C)[C@H](OC)CN(C)C2=O	/	/	/	/	2	/
Cc1cccc(NC(=S)NNC(=O)c2cccc([N+](=O)[O-])c2)c1	3	68	1	2	2	-5
CC(C)(C)OC(=O)N[C@@H](Cc1ccccc1)C(=O)NCC1CCC(C(=O)N[C@@H](CC(=O)O)C(=O)O)CC1 (some centres undefined)	-2	7	2	0	0	288
COC(=O)C[C@H]1CC[C@H]2[C@@H](COC[C@@H](O)CN2CCC(F)(F)F)O1	/	/	/	/	1	/
COc1ccc(NC(=O)N(C)C[C@@H]2Oc3ccc(NS(C)(=O)=O)cc3CC(=O)N([C@H](C)CO)C[C@H]2C)cc1	/	/	/	/	-2	/
CC(C)c1onc(C(=O)NCc2cccs2)c1[N+](=O)[O-]	0	-5	0	-1	4	-6
COc1ccc(-c2cc(C(=O)N3CC4(C)CC3CC(C)(C)C4)no2)cc1 (centres undefined)	3	-8	0	-9	/	-1
COc1cccc(-c2nc(CS(=O)(=O)CC(=O)Nc3cccc(C)c3C)c(C)o2)c1	/	51	1	2	0	-2
CCN(CC)c1ccc(NC(=O)CN(C)Cc2cccs2)cc1	32	99*	0	-3	2	7
c1ccc2c(c1)[nH]c1c(NCC3CCCO3)ncnc12 (centres undefined)	2	82*	0	3	/	1
N#CCC(=O)Nc1ccc(C(=O)NCc2cccc(Cl)c2)cc1	-2	98*	-3	0	2	1
COc1ccc(N2CCN(CC(O)COCCOc3ccc(Br)cc3)CC2)cc1 (centres undefined)	0	97*	-2	-1	0	81
Cc1ccc(NC(=O)CSCCc2ccccn2)nc1	3	97*	1	1	/	7
O=C(NC(=S)N1CCN(c2ccccc2)CC1)c1c(F)cccc1F	-3	99*	0	2	2	1
Cn1nnc2c[n+](CC(=O)c3ccc(Cl)cc3)cc(Br)c21	/	91*	/	-2	17	-8
CCN(CC)CCCNC(=O)c1cc(-c2ccccc2)c(N2CCCCC2)s1	11	99*	-5	-5	-11	-8
COc1cccc(NC(=O)CSc2nnc(-c3ccco3)c(-c3ccco3)n2)c1	21	99*	0	4	43*	199
CCn1c(C)nc2cc(C(=O)NNC(=S)Nc3ccc(Cl)cc3)ccc21	-14	87*	2	-2	0	-22
CCCc1nnc(SCC(=O)Nc2ccc(OCC)cc2)n1N	-3	98*	2	2	/	/
SMILES	NSD2 inh	ALR inh	CDK5 p35 inh	N-glyco inh	CASP6 VEID inh	Mot1-301 SUMO
COc1ccc(-n2c(SCC(=O)Nc3ccc(C)cc3)nc(O)c(Cc3ccccc3)c2=O)cc1	2	98*	-4	/	3	-9
CCNc1nc(NCC)nc(N(n2cnnc2)S(=O)(=O)c2ccc(C)cc2)n1	-1	/	-2	1	/	310*
COc1ccc(NC2CCCN(C(=O)CCn3cccn3)C2)cc1 (centres undefined)	3	99*	-1	2	0	-7
CCOC(=O)N1CCN(C(=O)CCCCn2c(=S)[nH]c3ccsc3c2=O)CC1	-5	96*	-8	4	0	69
O=C(Cn1cc(C(=S)N2CCOCC2)c2ccccc21)N1CCOCC1	-1	-6	-1	-2	/	177
O=C(O)c1cccc(NC(=O)c2ccc3c(c2)C(=O)N(c2ccccc2)C3=O)c1	-2	16	0	1	0	9
Cc1ccc(S(=O)(=O)NC(C)C(c2cccs2)N2CCN(c3ccccc3)CC2)cc1 (centres undefined)	/	/	-4	-3	1	12
CCCNC(=O)[C@@H]1[C@@H](CO)[C@@H]2Cn3c(ccc(-c4ccccc4)c3=O)[C@@H]2N1CC1CC1	/	/	/	/	54*	/
O=C1ON=C(c2ccc([N+](=O)[O-])cc2)/C1=C/c1ccccc1O	4	98*	-1	4	32	179
CCC(=O)N1CC(=O)N2[C@@H](CO)[C@@H](c3ccc(C#CC4CCCCC4)cc3)[C@@H]2C1	/	/	/	/	0	/
Cc1ccc(O)c(C2=NNC(O)(C(F)(F)F)C2)c1 (centres undefined)	-3	/	2	-2	/	340*
C[C@@H]1CN([C@@H](C)CO)S(=O)(=O)c2ccc(C#CCN(C)C)cc2O[C@@H]1CN(C)Cc1cccnc1	/	/	/	/	-2	/
C[C@@H]1CN([C@H](C)CO)C(=O)c2cccc(NC(=O)NC3CCCCC3)c2O[C@@H]1CN(C)C	/	/	/	/	0	/
Cc1cc2ccccn2c1C(=O)c1ccncc1	7	-3	1	0	/	127
CNC(=O)C[C@H]1CC[C@H]2[C@H](COc3ccc(NC(=O)Nc4ccccc4)cc3C(=O)N2C)O1	/	/	/	/	3	/
CC(=O)N(C)C[C@H]1Oc2ncc(-c3cccc(F)c3)cc2C(=O)N([C@@H](C)CO)C[C@@H]1C	/	/	/	/	-3	/
O=C(COc1ccc(Cl)cc1Cl)NCc1ccco1	2	20	2	3	/	/
O=C(C1CC1)N1CC2(C1)[C@H](c1ccccc1)[C@@H](CO)N2S(=O)(=O)c1ccccc1	/	/	/	/	1	/
COc1ccc(/C=C/C(=O)NC(=S)NNC(=O)Cc2cccs2)cc1OC	-2	-62	1	-1	/	-11
Cc1ccc(-n2c(SCC(=O)c3ccc(O)c(O)c3)nnc2-c2ccccc2)cc1	2	/	/	/	/	/
CCOC(=O)C1(C)NC(c2ccc(O)cc2)C2C(=O)N(c3ccccc3)C(=O)C21 (centres undefined)	-2	-5	-2	1	2	-3
O=C(CC(SCCO)c1ccc2c(c1)OCO2)c1ccco1 (centres undefined)	13	97*	2	4	/	-13
CN(C)CC(=O)Nc1ccc2c(c1)[C@@H]1C[C@@H](CC(=O)N3CCc4ccccc4C3)O[C@H](CO)[C@@H]1O2	/	/	/	/	-1	/
CC(=O)O[C@@H]1[C@@H](O)[C@@H](O)[C@H](Oc2c(-c3ccc(O)cc3)oc3c(CC=C(C)C)c(O)cc(O)c3c2=O)O[C@H]1C	/	/	/	/	/	190
C=CCn1c(C)csc1=Nc1ccccc1C	10	99*	2	2	3	/
COc1ccc2c(c1)C(=NO)c1cc(OC)ccc1-2	-2	96*	0	-2	/	28

Source: PubChem (Broad Institute)
